In PubChem BioAssay (EPA / NIEHS):
Results filed as inconclusive are left out. Calls of active or inactive are those of the source. The calls were made as follows: active = hit-call score of the fitted dose curve at least 0.9, where 1 is the maximum; inconclusive = response in the unintended direction; inactive = score below 0.9.

Target: Glycogen synthase kinase-3 beta (Homo sapiens) (UniProt P49841)
Experiment: NVS_ENZ_hGSK3b: NovaScreen (NVS) Enzymatic Assay for human Glycogen Synthase Kinase-3 beta (GSK3b) (AID 2283165)
Protocol: NVS_ENZ_hGSK3b is a biochemical, single-readout assay that uses extracted gene-proteins in a cell-free assay. Measurements were taken 1 hour after chemical dosing in a 384-well plate.NVS_ENZ_hGSK3b is one of one assay component(s) measured or calculated from the NVS_ENZ_hGSK3b assay. It is designed to make measurements of enzyme activity, a form of enzyme reporter, as detected with fluorescence intensity signals by Fluorescence and electrophoretic mobility shift technology.Data from the assay component NVS_ENZ_hGSK3b was analyzed into 1 assay endpoint. This assay endpoint, NVS_ENZ_hGSK3b, was analyzed in the positive analysis fitting direction relative to DMSO as the negative control and baseline of activity. Using a type of enzyme reporter, loss-of-signal activity can be used to understand changes in the enzymatic activity as they relate to the gene GSK3B. Furthermore, this assay endpoint can be referred to as a primary readout, because this assay has produced multiple assay endpoints where this one serves a enzymatic activity function. To generalize the intended target to other relatable targets, this assay endpoint is annotated to the kinase intended target family, where the subfamily is serine/threonine kinase.
Binding assays used specific radioligands (tritiated, iodinated) with non-radioactive competitive displacement ligands in agonist or antagonist protocols (as indicated) and various reference compounds and inhibitors to titrate specific binding to receptors and transporters. Most enzyme assays (CYPs, kinases, phosphatases, proteases, HDACs) used recombinant protein and specific substrates (fluorescence mostly, some colorimetric and radioactive) and inhibitors, followed by a biochemical separation of substrate and product. All assays for the biochemical HTS were initially run in duplicate at a single concentration (10 uM for CYP450 assays and 25 uM for all others). Assay-chemical combinations meeting a pre-defined threshold (e.g., 30% inhibition and other criteria defined below) were then run in singleton concentration-response format with maximum concentration of 20 uM for CYPs and 50 uM for all others. Each assay was run with positive and negative controls, and concurrent controls on every plate. The follow-up (secondary) screen tested active chemical-pairs in concentration series, as well as a few additional assays not tested in the primary screen, some selected negative inactives, and several cases re-run in the concentration series for confirmatory purposes.

Glycogen synthase kinase-3 beta (Homo sapiens), sequence (P49841 whole entry, looked up): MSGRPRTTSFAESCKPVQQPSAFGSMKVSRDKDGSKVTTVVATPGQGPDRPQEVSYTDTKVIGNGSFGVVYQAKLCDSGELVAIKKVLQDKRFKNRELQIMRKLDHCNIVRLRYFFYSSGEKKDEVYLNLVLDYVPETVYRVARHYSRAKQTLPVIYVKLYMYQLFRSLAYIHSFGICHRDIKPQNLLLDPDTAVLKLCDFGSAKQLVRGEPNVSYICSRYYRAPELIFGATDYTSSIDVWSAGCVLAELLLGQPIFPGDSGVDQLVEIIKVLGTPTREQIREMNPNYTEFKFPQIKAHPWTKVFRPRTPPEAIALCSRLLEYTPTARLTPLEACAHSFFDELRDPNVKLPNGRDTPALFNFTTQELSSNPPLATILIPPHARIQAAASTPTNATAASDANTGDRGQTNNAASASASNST

outcome, inactive:
COc1cccc(-c2ccc(/C=C\CN3CCCCCC3)cc2Cl)c1
CN(C)c1ccc(N=NS(=O)(=O)O)cc1
Clc1nc(Cl)c(Cl)c(Cl)c1Cl
CC(C)=CCC/C(C)=C/CO
CC(C)=CCCC(C)CCO (stereo not given)
CCN(C(=O)c1cc(C)cc(OC[C@H](C)Nc2ccncc2)c1)C(C)C
Cc1ccc(S(=O)(=O)O)cc1C
CNS(=O)(=O)c1cc(C(=O)N2CCC(CCN3C4CCC3CC(n3c(C)nc5ccccc53)C4)(c3cccc(F)c3)CC2)c(Cl)cc1F (stereo not given)
O=C1OC(=O)C2C3C=CC(C3)C12 (stereo not given)
CC1=CC(=O)CC(C)(C)C1
CC1(C)C(=O)N(Br)C(=O)N1Br
CC[C@H](C)C(=O)O[C@H]1C[C@@H](C)C=C2C=C[C@H](C)[C@H](CC[C@@H]3C[C@@H](O)CC(=O)O3)[C@H]21
COCCOc1cc2cc(C(=O)NC3CCN(C(C)C)CC3)n(CC(=O)Nc3ccc(Cl)cn3)c2cn1
O=P(OC(CCl)CCl)(OC(CCl)CCl)OC(CCl)CCl
CN(C)c1ccc(Cc2ccc(N(C)C)cc2)cc1
CCc1cc(SCc2sc(-c3ccc(C(F)(F)F)cc3)nc2CN2CCN(c3ccc(OC)cc3)CC2)ccc1OCC(=O)O
CCOC(=O)COc1ccc2c(c1)CC(NCC(O)c1cccc(Cl)c1)CC2 (stereo not given)
CCCC(=O)OCC
CC(C)=CCCC(C)=CC=O
Cc1ccc(N)cc1O
CCCCCCCCO
O=C(O)c1cc(N=Nc2ccc(S(=O)(=O)Nc3ccccn3)cc2)ccc1O

AC50, active:
Nc1nc2ncc(CNc3ccc(C(=O)N[C@@H](CCC(=O)O)C(=O)O)cc3)nc2c(=O)[nH]1 41.1 µM
O=C(OC[C@H]1O[C@@H](OC(=O)c2cc(O)c(O)c(OC(=O)c3cc(O)c(O)c(O)c3)c2)[C@H](OC(=O)c2cc(O)c(O)c(OC(=O)c3cc(O)c(O)c(O)c3)c2)[C@@H](OC(=O)c2cc(O)c(O)c(OC(=O)c3cc(O)c(O)c(O)c3)c2)[C@@H]1OC(=O)c1cc(O)c(O)c(OC(=O)c2cc(O)c(O)c(O)c2)c1)c1cc(O)c(O)c(OC(=O)c2cc(O)c(O)c(O)c2)c1 0.000698 µM
COc1ccc2sc(C(=O)Nc3nnn[nH]3)c(OC(C)C)c2c1 1.42 µM
